From PubChem BioAssay AID1159580 (chemical genetic matrix, 2015)
Hit rate of the full screen: of about 5,500 compounds, about 2,000 (36%) were called active. Roughly 18% stayed inconclusive and do not appear here. The list shows a part of the results. A number with no mark means an inactive call. Cut-off read from the data, not from the text of the source: active = normalized growth mostly below about 0.91 (no sharp cut-off); inconclusive = no clear call, values can overlap the other calls; inactive = mostly above about 0.92.

Test: chemical genetic growth profiling, strain panel (AID 1159580);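 note: tested at 20 µM; growth read once vehicle control cultures reached saturation at 30 °C; 1 = growth at the plate median or of vehicle wells; lower values mean less growth of the strain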
Conditions: growth OD

Which results are given for `CO[C@@H]1[C@@H](OC(N)=O)[C@@H](O)[C@H](Oc2ccc3c(O)c(NC(=O)c4ccc(O)c(CC=C(C)C)c4)c(=O)oc3c2C)OC1(C)C`?
normalized growth (S. cerevisiae deletion strains, locus YJR043C, strain POL32, hits give low values): 1; normalized growth (S. cerevisiae deletion strains, locus YJR066W, strain TOR1, hits give low values): 0.896; normalized growth (S. cerevisiae deletion strains, locus YJR075W, strain HOC1, hits give low values): 1.02; normalized growth (S. cerevisiae deletion strains, locus YKL009W, strain mrt4, hits give low values): 0.96; normalized growth (S. cerevisiae deletion strains, locus YKL068W, hits give low values): 0.925 (active); normalized growth (S. cerevisiae deletion strains, locus YKL085W, strain MDH1 (second series), hits give low values): 0.949; normalized growth (S. cerevisiae deletion strains, locus YKL085W, strain MDH1, hits give low values): 0.949; normalized growth (S. cerevisiae deletion strains, locus YKL160W, strain elf1, hits give low values): 1.03; normalized growth (S. cerevisiae deletion strains, locus YKL190W, strain CNB1, hits give low values): 0.993; normalized growth (S. cerevisiae deletion strains, locus YKR001C, strain vps1, hits give low values): 0.99; normalized growth (S. cerevisiae deletion strains, locus YKR026C, strain gcn3, hits give low values): 1.04; normalized growth (S. cerevisiae deletion strains, locus YKR091W, strain srl3, hits give low values): 1.03; normalized growth (S. cerevisiae deletion strains, locus YLL001W, strain dnm1, hits give low values): 1.04; normalized growth (S. cerevisiae deletion strains, locus YLL026W, hits give low values): 1.04; normalized growth (S. cerevisiae deletion strains, locus YLL041C, strain sdh2, hits give low values): 1.02; normalized growth (S. cerevisiae deletion strains, locus YLR027C, strain aat2, hits give low values): 1.03; normalized growth (S. cerevisiae deletion strains, locus YLR039C, strain RIC1, hits give low values): 0.962; normalized growth (S. cerevisiae deletion strains, locus YLR058C, strain SHM2, hits give low values): 1.01; normalized growth (S. cerevisiae deletion strains, locus YLR102C, strain apc9, hits give low values): 0.993; normalized growth (S. cerevisiae deletion strains, locus YLR113W, strain HOG1, hits give low values): 0.793 (active); normalized growth (S. cerevisiae deletion strains, locus YLR221C, strain rsa3, hits give low values): 1.02; normalized growth (S. cerevisiae deletion strains, locus YLR258W, strain gsy2, hits give low values): 1.03; normalized growth (S. cerevisiae deletion strains, locus YLR262C, strain YPT6 (second series), hits give low values): 1.02; normalized growth (S. cerevisiae deletion strains, locus YLR262C, strain YPT6, hits give low values): 0.968; normalized growth (S. cerevisiae deletion strains, locus YLR268W, strain sec22, hits give low values): 0.955; normalized growth (S. cerevisiae deletion strains, locus YLR320W, strain mms22, hits give low values): 1.04; normalized growth (S. cerevisiae deletion strains, locus YLR330W, strain CHS5, hits give low values): 1.03; normalized growth (S. cerevisiae deletion strains, locus YLR342W, strain FKS1 (second series), hits give low values): 1.04; normalized growth (S. cerevisiae deletion strains, locus YLR342W, strain FKS1, hits give low values): 1.03; normalized growth (S. cerevisiae deletion strains, locus YLR357W, strain rsc2, hits give low values): 1.05; normalized growth (S. cerevisiae deletion strains, locus YLR370C, strain arc18, hits give low values): 1.03; normalized growth (S. cerevisiae deletion strains, locus YLR371W, strain rom2, hits give low values): 0.979; normalized growth (S. cerevisiae deletion strains, locus YLR384C, strain iki3, hits give low values): 1.04; normalized growth (S. cerevisiae deletion strains, locus YLR418C, strain cdc73, hits give low values): 1; normalized growth (S. cerevisiae deletion strains, locus YML016C, strain PPZ1, hits give low values): 1.02; normalized growth (S. cerevisiae deletion strains, locus YML032C, strain rad52, hits give low values): 0.99; normalized growth (S. cerevisiae deletion strains, locus YML120C, strain ndi1, hits give low values): 1.02; normalized growth (S. cerevisiae deletion strains, locus YML124C, strain tub3, hits give low values): 1; normalized growth (S. cerevisiae deletion strains, locus YMR058W, strain fet3, hits give low values): 1.03; normalized growth (S. cerevisiae deletion strains, locus YMR078C, strain ctf18, hits give low values): 0.997; normalized growth (S. cerevisiae deletion strains, locus YMR125W, strain sto1, hits give low values): 1.02; normalized growth (S. cerevisiae deletion strains, locus YMR129W, hits give low values): 1.03; normalized growth (S. cerevisiae deletion strains, locus YMR205C, strain PFK2, hits give low values): 1.05; normalized growth (S. cerevisiae deletion strains, locus YMR223W, strain ubp8, hits give low values): 1.03; normalized growth (S. cerevisiae deletion strains, locus YMR231W, strain pep5, hits give low values): 1.03; normalized growth (S. cerevisiae deletion strains, locus YMR307W, strain GAS1, hits give low values): 1.02; normalized growth (S. cerevisiae deletion strains, locus YNL067W, strain RPL9B, hits give low values): 0.989; normalized growth (S. cerevisiae deletion strains, locus YNL071W, strain lat1, hits give low values): 1.04; normalized growth (S. cerevisiae deletion strains, locus YNL128W, strain TEP1, hits give low values): 0.945; normalized growth (S. cerevisiae deletion strains, locus YNL183C, strain NPR1, hits give low values): 0.847; normalized growth (S. cerevisiae deletion strains, locus YNL209W, strain ssb2, hits give low values): 1.04; normalized growth (S. cerevisiae deletion strains, locus YNL233W, strain BNI4, hits give low values): 1.02; normalized growth (S. cerevisiae deletion strains, locus YNL248C, strain rpa49, hits give low values): 1.02; normalized growth (S. cerevisiae deletion strains, locus YNL250W, strain rad50, hits give low values): 0.956; normalized growth (S. cerevisiae deletion strains, locus YNL271C, strain bni1, hits give low values): 0.986; normalized growth (S. cerevisiae deletion strains, locus YNL298W, strain CLA4, hits give low values): 0.997; normalized growth (S. cerevisiae deletion strains, locus YNL307C, strain MCK1, hits give low values): 0.991; normalized growth (S. cerevisiae deletion strains, locus YNL322C, strain KRE1 (second series), hits give low values): 1.01; normalized growth (S. cerevisiae deletion strains, locus YNR049C, strain mso1, hits give low values): 1.04; normalized growth (S. cerevisiae deletion strains, locus YNR052C, strain pop2, hits give low values): 0.978; normalized growth (S. cerevisiae deletion strains, locus YOL006C, strain TOP1, hits give low values): 0.965; normalized growth (S. cerevisiae deletion strains, locus YOL012C, strain htz1): 1; normalized growth (S. cerevisiae deletion strains, locus YOL147C, strain pex11, hits give low values): 1.01; normalized growth (S. cerevisiae deletion strains, locus YOR001W, strain rrp6, hits give low values): 0.979; normalized growth (S. cerevisiae deletion strains, locus YOR061W, strain CKA2, hits give low values): 1.01; normalized growth (S. cerevisiae deletion strains, locus YOR069W, strain VPS5, hits give low values): 1.01; normalized growth (S. cerevisiae deletion strains, locus YOR070C, strain gyp1, hits give low values): 1.03; normalized growth (S. cerevisiae deletion strains, locus YOR080W, strain dia2, hits give low values): 1.04; normalized growth (S. cerevisiae deletion strains, locus YOR083W, strain WHI5, hits give low values): 1.03; normalized growth (S. cerevisiae deletion strains, locus YOR106W, strain vam3, hits give low values): 1.02; normalized growth (S. cerevisiae deletion strains, locus YOR136W, strain idh2, hits give low values): 1; normalized growth (S. cerevisiae deletion strains, locus YOR144C, strain elg1, hits give low values): 1; normalized growth (S. cerevisiae deletion strains, locus YOR184W, strain ser1, hits give low values): 0.987; normalized growth (S. cerevisiae deletion strains, locus YOR231W, strain MKK1, hits give low values): 0.882; normalized growth (S. cerevisiae deletion strains, locus YOR265W, strain rbl2, hits give low values): 1.02; normalized growth (S. cerevisiae deletion strains, locus YOR270C, strain vph1, hits give low values): 0.927; normalized growth (S. cerevisiae deletion strains, locus YOR290C, strain snf2, hits give low values): 1.05; normalized growth (S. cerevisiae deletion strains, locus YOR316C, strain cot1, hits give low values): 0.987; normalized growth (S. cerevisiae deletion strains, locus YPL051W, strain arl3, hits give low values): 1.05; normalized growth (S. cerevisiae deletion strains, locus YPL055C, strain LGE1, hits give low values): 0.991; normalized growth (S. cerevisiae deletion strains, locus YPL078C, strain atp4, hits give low values): 1.02; normalized growth (S. cerevisiae deletion strains, locus YPL106C, strain sse1, hits give low values): 1.05; normalized growth (S. cerevisiae deletion strains, locus YPL240C, strain hsp82, hits give low values): 1.02; normalized growth (S. cerevisiae deletion strains, locus YPL256C, strain CLN2, hits give low values): 0.861; normalized growth (S. cerevisiae deletion strains, locus YPR119W, strain clb2, hits give low values): 1.01; normalized growth (S. cerevisiae deletion strains, locus YPR141C, strain kar3, hits give low values): 0.962; normalized growth (S. cerevisiae deletion strains, locus YPR163C, strain tif3, hits give low values): 0.996; normalized growth (S. cerevisiae deletion strains, locus YPR167C, strain met16, hits give low values): 0.999; normalized growth (S. cerevisiae deletion strains, strain wtn01, hits give low values): 0.984; normalized growth (S. cerevisiae strains, strain wild type, hits give low values): 1.02
